Hits are enriched below; roughly 2% of the tested compounds scored in any of these assays.
Hsp70 activator: Hsp70 transcriptional activators, primary screen, cell-based, HeLa, Hsp70 promoter luciferase, luminescence, 10 µM; HeLa Hsp70 promoter luciferase reporter; scaled: vehicle 0, proteasome-inhibitor control 100%; AID 1203, 2008; 200,000 compounds, 0.04% hits; activation, % at 10 µM;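 active = activation above the mean across all tested compounds plus 3 SD, cutoff set per campaign, cut at about 5.5% in these data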
HMGR II inh: inhibitors of E. faecalis class II HMGR, primary screen, biochemical, Enterococcus faecalis. HMG-CoA reductase (Enterococcus faecalis, mvaE). purified E. faecalis HMGR, NADPH absorbance 340 nm kinetic. inhibition, % at 10 µM. 190,000 compounds, 0.41% hits. AID 1066, 2008;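 active = inhibition above a set limit, the median over all tested compounds plus 3 SD, cut at about 9.5% in these data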;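 note: enzyme runs in reverse so mevalonate oxidation gives rising NADPH absorbance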
PKD1 kinase inh: inhibitors of human PKD1 kinase, biochemical, fluorescence polarization; 200,000 compounds, 0.056% hits; Serine/threonine-protein kinase D1 (Homo sapiens), Q15139; PKD1 kinase fluorescence polarization assay; inhibition, % (test concentration not listed); in the data active = inhibition above about 50%
Wee1 stabilizer: Wee1 degradation inhibitors, primary screen, cell-based, HeLa, Wee1K328M-luciferase, luminescence; HeLa Luc-Wee1K328M stability; 100% = proteasome inhibitor MG132 effect; reporter increase, % at 5 µM; 220,000 compounds, 1.2% hits;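 active = activation above the mean of all tested compounds plus 3 SD, set per screening run, cut at about 8.8% in these data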;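 note: cells exposed to compound for 20 h before luminescence read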
Target sequence (P30291 whole entry K328M): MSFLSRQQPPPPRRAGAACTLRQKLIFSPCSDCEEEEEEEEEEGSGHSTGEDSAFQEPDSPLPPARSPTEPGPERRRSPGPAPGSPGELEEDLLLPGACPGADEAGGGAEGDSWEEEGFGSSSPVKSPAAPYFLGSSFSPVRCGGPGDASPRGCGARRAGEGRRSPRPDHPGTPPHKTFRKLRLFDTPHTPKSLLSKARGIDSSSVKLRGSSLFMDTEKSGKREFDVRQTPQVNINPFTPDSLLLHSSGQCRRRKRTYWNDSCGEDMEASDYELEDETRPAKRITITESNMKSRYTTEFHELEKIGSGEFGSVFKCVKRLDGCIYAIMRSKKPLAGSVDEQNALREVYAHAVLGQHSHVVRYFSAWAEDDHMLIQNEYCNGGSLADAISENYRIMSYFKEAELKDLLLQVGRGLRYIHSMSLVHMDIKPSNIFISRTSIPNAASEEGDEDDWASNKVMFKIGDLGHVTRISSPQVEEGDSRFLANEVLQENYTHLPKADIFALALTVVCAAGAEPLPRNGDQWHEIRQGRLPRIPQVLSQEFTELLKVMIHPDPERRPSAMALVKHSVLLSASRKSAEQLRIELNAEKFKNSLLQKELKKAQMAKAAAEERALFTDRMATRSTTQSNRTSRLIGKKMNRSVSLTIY
Arbovirus anti: antivirals against arbovirus infection, primary screen, cell-based, full library, 10K replicate subset; arbovirus infection cell-based antiviral screen; inhibition, % at 10 µM; 200,000 compounds, 0.37% hits; AID 1251, 2008; in the data active = inhibition above about 30%
Wee1 degr conf: Wee1 degradation inhibitors, confirmation, cell-based, HeLa, Wee1K328M-luciferase, luminescence, triplicate; activation, % at 5 µM; AID 1410, 2008; shares compounds with Wee1 stabilizer; HeLa Luc-Wee1K328M degradation; vehicle 0%, proteasome-blocked wells 100%; 1,100 compounds, 4% hits; in the data active = activation above about 8.9%
Numbers stand for hits; i = inactive; nt = not tested or not shown.

SMILES | Hsp70 activator | HMGR II inh | PKD1 kinase inh | Wee1 stabilizer | Arbovirus anti | Wee1 degr conf
CC(C)(C)/C(O)=C/c1nc2ccccc2[nH]c1=O | i | i | i | i | i | nt
COP(=O)(OC)c1nc(-c2cccc3ccccc23)oc1NCc1ccccc1 | i | i | i | i | i | nt
CCS(=O)(=O)c1nn2c(N)c(/C=C3/C=CC(=O)C(OC)=C3)c(=O)nc2s1 | i | i | i | i | i | nt
O=C(NCCc1ccc(Cl)cc1)c1ccc(CNc2c(N3CCOCC3)c(=O)c2=O)cc1 | nt | nt | nt | i | nt | nt
O=c1[nH][nH]c2ccccc2c1=O | nt | nt | nt | 14 | nt | i
CS(=O)(=O)c1ccc(Cl)c(NC(=O)CCc2ccccc2)c1 | i | i | i | i | i | nt
Clc1cccc(-c2cc3nc4c(c(N5CCNCC5)n3n2)CCCC4)c1 | i | i | i | 12 | i | i
CCOC(=O)N/N=C(\C)c1ccc(-n2cnnn2)cc1 | i | i | i | i | i | nt
CC1CCCCN1C(=O)Cn1c(=O)n(-c2ccc(F)cc2)c(=O)c2sccc21 (configuration not stated) | i | i | i | 11 | i | i
Cn1c(=O)[nH]c(=O)c2c1nc(NC1CCCCC1)n2CCO | nt | nt | nt | nt | i | nt
Cn1cccc1/C=C1\SC(=Nc2ccccc2)NC1=O | nt | nt | nt | 19 | nt | 14
CCCC(=O)Nc1c(-c2ccc(OC)cc2)c(=O)c2ccccc2n1C | i | i | i | i | i | nt
CC(=O)c1ccc(N=Nc2ccc(C)cc2)cc1 | i | i | i | 23.7 | i | i
Cc1cc(C)nc(N2CCCC(C(=O)Nc3nc4ccc(S(C)(=O)=O)cc4s3)C2)n1 (configuration not stated) | i | i | i | 10.9 | i | i
CC(=O)Nc1ccc2c(COC(=O)CC3Sc4ccccc4NC3=O)cc(=O)oc2c1 (configuration not stated) | i | i | i | i | i | nt
Cc1cc(C)n(CCN(C)Cc2nc(Cc3ccccc3F)no2)n1 | i | i | i | 10.9 | i | i
COc1cccc(C2C=C(c3cccs3)Nc3ncnn32)c1OC (configuration not stated) | i | i | i | i | i | nt
CCOC(=O)N1CCN(C(=O)c2cc(-c3ccc(OCC)cc3)nc3ccccc23)CC1 | i | i | i | 11.8 | i | 21.9
CC(C)Cn1c(N)c(C(=O)COC(=O)c2ccc(O)cc2)c(=O)n(C)c1=O | i | i | i | i | i | nt
CC(C)CC(=O)OCC(=O)Nc1ccccc1Sc1ccccc1 | i | i | i | i | i | nt
Cc1ncsc1C(=O)N1N=C2/C(=C/c3ccccc3)CCCC2C1c1ccccc1 (configuration not stated) | i | i | i | i | i | nt
c1ccc2c(-c3c[nH]c4ccccc34)c3ccccc3nc2c1 | i | i | i | 12.2 | i | i
COc1ccc(-c2n[nH]c(=S)n2/N=C/C=C/c2ccccc2OC)cc1 | i | i | i | 11.2 | i | i
CCC(=O)Nc1ccc(-c2nc3ccccc3c(=O)o2)cc1 | i | i | i | 13 | i | i
CSc1ccc(CN(C)CC(=O)NC(C)c2ccccc2)cc1 (configuration not stated) | i | i | i | i | i | nt
SMILES | Hsp70 activator | HMGR II inh | PKD1 kinase inh | Wee1 stabilizer | Arbovirus anti | Wee1 degr conf
COc1cc(O)c(C(C)=O)cc1OC | i | i | i | 10.9 | i | i
Cc1cccc(-n2c(SCC(=O)O)nc3sc4c(c3c2=O)CCC4)c1 | nt | nt | nt | 13.1 | nt | i
CCCCN1CNC(=S)N(CCc2ccccc2)C1 | i | i | i | 12 | i | i
COC(=O)c1c(NC(=O)c2ccc(C)cc2)csc1C | nt | nt | nt | 13 | nt | i
CS(=O)(=O)N(CC(=O)Nc1ccc2c(c1)OCO2)Cc1ccccc1 | i | i | i | i | i | nt
COc1cccc(NC(=O)C2CC(=O)OC23CCOC(C)(C)C3)c1 (configuration not stated) | i | i | i | 24 | i | i
N#CCCn1c(O)c(N=NC(=O)CNC(=O)c2cccs2)c2ccccc21 | nt | nt | nt | 15 | nt | i
COc1ccc(Nc2nc(N)nc(CSc3nccn3C)n2)cc1 | i | i | i | 12 | i | i
CCOC(=O)c1nnn(-c2nonc2N)c1-c1ccc(C)cc1 | i | i | i | i | i | nt
Cc1ccc(-c2nc(=S)c3c(n2Cc2ccco2)CCCC3)cc1 | i | i | i | i | i | nt
O=S(=O)(c1ccc(S(=O)(=O)N(Cc2ccco2)Cc2ccccc2Cl)cc1)N1CCCC1 | i | i | i | 27 | i | i
CCCCn1c(SCC(=O)c2ccc(O)c(O)c2)nc2ccsc2c1=O | i | i | i | i | i | nt
COc1ccc(Br)c(C(=O)N2CCN(S(=O)(=O)/C=C/c3ccccc3)CC2)c1 | i | i | i | i | i | nt
CS(=O)(=O)Nc1cccc(C2=NN(S(C)(=O)=O)C(c3ccc4c(c3)OCO4)C2)c1 (configuration not stated) | i | i | i | 13.4 | i | i
CCCc1ccc(C(=O)Cn2nc(C(=O)O)c3ccccc3c2=O)cc1 | i | i | i | 11.4 | i | i
CCOC(=O)NC1=NCC(C)S1 (configuration not stated) | nt | nt | nt | i | nt | nt
CCOc1ccc(S(=O)(=O)NCCC(=O)N2CCN(c3ccc(OC)cc3)CC2)cc1 | i | i | i | 11 | i | i
N#C/C(=N\Nc1ccc(Cl)cc1)C(=O)c1ccccc1 | i | i | i | i | i | nt
COc1cc(/C=N/NC(=O)c2cc(C3CC3)[nH]n2)ccc1O | nt | nt | nt | 11.7 | nt | i
CCOc1ccc(N(CC(=O)Nc2ccccc2C(=O)NC(C)CC)S(C)(=O)=O)cc1 (configuration not stated) | i | i | i | i | i | nt
O=C(O)c1ccccc1CSc1ncccc1C(=O)O | i | i | i | i | i | nt
NC(=O)c1ccsc1NC(=O)CSc1ccccc1F | i | i | i | i | i | nt
CC(C)=CCc1c(O)ccc2c1OC(c1ccc(O)c(O)c1)CC2=O (configuration not stated) | i | i | i | 32.7 | i | i
O=C(CSc1ccc(F)cc1)NC1CCCCC1 | i | i | i | 12 | i | i
COc1ccccc1/C=C/C(=O)N1CCC(c2ccccc2)C1 (configuration not stated) | i | i | i | i | i | nt
COc1cccc(C2=CC(c3cccc(OC)c3OC)n3nnnc3N2)c1 (configuration not stated) | i | i | i | 11.4 | i | 11.8

Assay outcomes (PubChem)
